“And” between values parts separate entries of the source, which are not always exact repeats. Equal values may be shown once. In all, about 16,000 compounds went through this assay and about 5,700 (36%) were called active. Not shown: some 24% with an inconclusive outcome. Calls follow the shape of the dose curve; as a rule, active = well fitted curve in the direction sought with a large enough effect; inconclusive = small, poorly fitted or top-dose-only effect, or effect the other way; inactive = no such curve, though single readings can be large or run the other way. The list shows a part of the results. Peptide text beside a SMILES is read from it. * marks the point of attachment. PhAc = O=C(Cc1ccccc1)*; OBn = c1ccc(CO*)cc1
The molecules below were run against Cytochrome P450 1A2 (Homo sapiens) (UniProt P05177) (assay: Cytochrome panel assay with activity outcomes). Details: recombinant CYP, pro-luciferin dealkylation, luminescence, p450-cyp1a2; series mostly up to 57.1 µM; activity, negative = inhibition: at the top concentration.
Chain of Cytochrome P450 1A2 (Homo sapiens) (P05177 whole entry, looked up): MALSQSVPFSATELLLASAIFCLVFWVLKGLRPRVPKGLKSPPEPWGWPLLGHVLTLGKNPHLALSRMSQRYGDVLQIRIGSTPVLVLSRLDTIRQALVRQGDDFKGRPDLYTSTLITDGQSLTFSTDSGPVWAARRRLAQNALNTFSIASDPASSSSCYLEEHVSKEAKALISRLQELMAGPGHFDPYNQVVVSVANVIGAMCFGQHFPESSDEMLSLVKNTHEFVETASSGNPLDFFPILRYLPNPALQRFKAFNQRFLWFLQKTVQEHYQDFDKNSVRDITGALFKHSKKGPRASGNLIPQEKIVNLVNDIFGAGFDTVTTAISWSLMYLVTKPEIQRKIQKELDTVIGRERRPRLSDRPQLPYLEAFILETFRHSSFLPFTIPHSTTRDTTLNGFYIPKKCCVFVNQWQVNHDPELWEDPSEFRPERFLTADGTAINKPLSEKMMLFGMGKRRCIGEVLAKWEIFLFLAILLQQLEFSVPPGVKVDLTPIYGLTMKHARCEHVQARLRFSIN
% is scaled to controls: 0 for no effect and ±100 for the full control effect.

activity, negative = inhibition, inactive:
COc1c(O[C@H]2O[C@@H](CO)[C@@H](O)[C@@H](O)[C@@H]2O)cc2c(c1OC)-c1ccc(SC)c(=O)cc1[C@H](NC(C)=O)CC2 -16.7% [at 25.6 µM]
O=C1C[C@@H](O)[C@@H](O)[C@H]2[C@@H]3C(=O)N(C[C@@H]4CCCO4)C(=O)[C@@H]3CC[C@H]12 -4.6% [at 11.4 µM] and -8.21% [at 11.4 µM]
COC(=O)C(C)(C(=O)OC)c1ccc([N+](=O)[O-])cn1 -26.4%
CCN1C(=O)[C@@H]2[C@H]3C(=CC[C@H]2C1=O)C(=O)[C@H]1OC1[C@H]3O (some centres undefined) -3.23% [at 11.4 µM]
O=C(Nc1cccc(F)c1)N1CCC2(CC1)CCN(C(=O)c1ccco1)CC2 -7.71%
Cc1noc(C)c1C(=O)N1CCC2(CCN(Cc3ccccc3)CC2)CC1 -5.81%
NCCCS(=O)(=O)O -4.72%
CC(C)Cn1c(C(C)C)nc([N+](=O)[O-])c1S(=O)(=O)c1ccc(F)cc1 -26.1%
CN(C)CCNc1nc2c(c(=O)n(C)c(=O)n2C)n1C -7.73% [at 11.4 µM]
COc1ccc(C)cc1NC(=O)CCC(=O)Nc1nnc(C(F)(F)F)s1 -6.76%
COCC(=O)N1CCC2(CC1)CN(C(=O)Nc1cccc(F)c1)C2 2.7%
COc1ccc2cc(C)c3nnc(SCC(=O)Nc4nc(-c5ccccc5)cs4)n3c2c1 -29.5%
Cn1c(SCC(=O)Nc2ccccc2)nc(O)cc1=O -9.92%
Cc1ccccc1OCC(=O)Nc1sc(C(=O)Nc2cccc(C)c2C)c(C)c1C#N 7.9%
CC(C)(C)N1C(=O)[C@H]2[C@@H]3[C@H](O)[C@H](O)CC(=O)[C@H]3CC[C@H]2C1=O -8.79% [at 11.4 µM] and -4.69% [at 11.4 µM]
Cc1noc(C)c1-c1cncnc1NC1CC1 -12.4%
C[C@H](CO)NC(=O)[C@@H]1C[C@H]1[C@@H](NP(=O)(c1ccccc1)c1ccccc1)c1ccccc1 -9.59%
O=C(CSc1ccccc1)Nc1ccc(NC(=O)c2ccco2)cc1 -19.7%
Cn1sc(NC(=O)c2ccccc2Cl)nc1=O -20.9%
CCn1nccc1C(=O)Nc1nc2ccccc2n1CCN1CCCCC1 -11.5%
ClC(Cl)(Cl)C(N1CCN(c2ccccc2)CC1)N1CCN(c2ccccc2)CC1 -14.9% [at 2.29 µM]
Cc1nc(SCC(=O)c2cc3ccccc3oc2=O)c(C#N)c(C)c1C(=O)Nc1ccccc1 -7.52%
O=C(c1cnccn1)N1CCC2(CCCN(c3ccccc3)C2)CC1 -3.6%
CN(C)CCNC(=S)Nc1cccc(Cl)c1 -24.8%
CS(=O)(=O)N1CCC2(CC1)CN(C(c1ccccc1)c1ccccc1)C2 -1.89%
CCOc1ccc(C(=O)CCC(=O)O)cc1 -8.88%
CN1CCN(NC(=O)CN2C(=O)/C(=C/c3c(Cl)cccc3Cl)SC2=S)CC1 -7.84%
CC(C)[C@@H]1NC(=O)[C@H](CCCCN)NC(=O)[C@H](Cc2c[nH]c3ccccc23)NC(=O)[C@H](Cc2ccc(O)cc2)NC(=O)[C@H](C)N(C)C(=O)[C@H](Cc2ccccc2)NC1=O 3.5%
CCc1ccc(C(=O)COC(=O)c2cccc(N3C(=O)c4c(C)nc5ccccc5c4C3=O)c2)cc1 -14.4%
Nc1ccccc1C(=O)/C=C\c1ccc2c(c1)OCO2 -4.77% [at 11.4 µM]
COc1ccc(-n2c(=O)c(-c3cn(C)c4ccccc34)nc3cnc(OC)nc32)cc1 -22%
COc1ccc(CCn2c(C)cc(C(=O)CSc3nc(N)cc(=O)[nH]3)c2C)cc1 -28.1%
CC[C@H](CN(C)C)C(=O)c1ccco1 -9.05% [at 11.4 µM]
Cc1noc(C)c1C(=O)N1CCC[C@@]2(CCN(Cc3ccccc3)C2)C1 5.42%
CCc1nnc(NC(=O)CCC(=O)NCc2ccccc2OC)s1 11%
N[C@@H](CS(=O)O)C(=O)O -13.2%
O=C(O)CCc1nc(-c2ccccc2-n2cccc2)no1 -17.3% [at 2.29 µM]
Cc1c(CCC(C)C)c(-n2ccnc2C)n2c(nc3ccccc32)c1C#N -25.4%
Cc1cc(S(=O)(=O)NCCN(C)C)c(C)s1 -1.69%
Nc1nc(N)c2nn(-c3ccc(C(=O)O)cc3)nc2n1 -13.4% [at 2.29 µM]
COc1ccc(-c2noc(C3CCCN(C(=O)c4ccccc4OC)C3)n2)cc1OC (centres undefined) -31.5%
O=C(O)/C=C(/C(=O)O)[C@]12CCN3CC4=CCO[C@@H]5CC(=O)N[C@@H]1[C@H]5[C@H]4C[C@H]32 -15% [at 2.29 µM]
CC(C)CO/N=C1/C[C@@H](O)[C@@H](O)[C@@H]2[C@@H]3C(=O)N(C[C@@H]4CCCO4)C(=O)[C@H]3CC[C@@H]12 -0.346% [at 11.4 µM]
Oc1ccc([C@@H]2CNCc3sccc32)cc1O 3.98%
COC(=O)[C@@]1(Cc2ccc(F)cc2)[C@H]2c3cc(C(=O)N4CCCC4)n(Cc4ccc(Cl)c(C(F)(F)F)c4)c3C[C@H]2CN1C(=O)c1ccccc1 -8.64%
CCC(C)C(NC(=O)OCc1ccccc1)C(=O)OCN1C(=O)c2ccccc2C1=O (centres undefined) -13.3%
O=C(CNC(=O)Cc1ccccc1)NCC(=O)OCc1ccccc1 (PhAc-Gly-Gly-OBn) -4.78%
Cn1c(CNS(=O)(=O)c2ccc(Cl)cc2)n[nH]c1=S -1.82%
COC(=O)[C@H](Cc1ccccc1)NC(=O)N1CCN(Cc2ccccc2)CC1 -17.5%
COCn1c2ccccc2c2nnc(C(C)=O)nc21 -3.08% [at 11.4 µM] and -1.56% [at 11.4 µM]

AC50, active:
O=C1c2ccccc2C(=O)N1CC1CCCO1 (centres undefined) 14100 nM
COc1ccc(Oc2ncc3nc(C)c(=O)n(Cc4cccs4)c3n2)cc1 10000 nM
COc1ncc2ncc(=O)n(Cc3cccs3)c2n1 10000 nM
COc1ccc(Oc2ncc3ncc(=O)n(Cc4cccs4)c3n2)cc1 10000 nM
O=C1/C(=C/c2cccnc2)SC(=S)N1Cc1ccco1 501 nM
CCCc1cc2c(cc1NC(=O)c1ccccc1C)OCO2 2240 nM
CCCc1cc2c(cc1NC(=O)c1ccccc1Cl)OCO2 2510 nM
O=C(CCCc1ccccn1)c1ccccc1 5010 nM
COc1cc(/C=N\Nc2nc3ccccc3[nH]2)cc(OC)c1OC 10000 nM
COC(=O)C1=C(C)NC(C)=C(C(=O)OCCSc2ccccc2)[C@@H]1C 794 nM
Cc1cnn(-c2cc(N/N=C/c3ccccc3)ncn2)c1 2000 nM
Cc1cnn(-c2cc(N/N=C/c3ccccc3F)ncn2)c1 562 nM
c1ccc2c(NCCN3CCOCC3)nc(-c3ccoc3)nc2c1 5010 nM
N#Cc1cccc(-c2nc(NCCN3CCOCC3)c3ccccc3n2)c1 1000 nM
Clc1ccccc1-c1nc(NCCN2CCOCC2)c2ccccc2n1 12600 nM
FC(F)(F)c1ccccc1-c1nc(NCCN2CCOCC2)c2ccccc2n1 12600 nM
COc1cc(NC(=O)c2c(F)cccc2F)nc(OC)n1 20000 nM
CC#CCCCC(=O)Nc1cc(OC)nc(OC)n1 355 nM
CCOC(=O)CN(c1ccccn1)S(=O)(=O)c1ccccc1 14100 nM
O=C(NCc1cccc(C(F)(F)F)c1)c1cc(Cl)cc(Cl)c1 12600 nM
COc1ccc(-c2coc3cc4oc(=O)cc(C)c4cc23)cc1F 2000 nM
CCc1nc(N2CCC3(CC2)OCCO3)c2nnn(Cc3ccccc3Cl)c2n1 7080 nM
Fc1ccc2nc(Nc3nc4c(s3)CCCC4)sc2c1 1580 nM
Cc1ccc(C(=O)NC(=S)NCC2CCCO2)cc1 (centres undefined) 7080 nM
CCCn1c2c(c(O)c(C(=O)NCc3ccccc3)c1=O)CCCC2 1260 nM
Cc1ccccc1OCC(O)Cn1c2ccccc2c2ccccc21 (centres undefined) 1780 nM
CCOC(=O)CSc1n[nH]c(-c2cccnc2)n1 2510 nM
Fc1ccccc1OCCCCSc1ncccn1 14100 nM
Cc1ccc(C(=O)Nc2nc3ccccc3n3nnnc23)cc1 2510 nM
O=C(c1cccc(F)c1)N1CCC2(CC1)CCN(c1ccccc1)CC2 15800 nM
CCCCCC1=C2CNC(CCC)(C(=O)OC)C=C2C(C)C1=O (centres undefined) 31600 nM
CCCOc1ccc(C(=O)CCNc2ccc(C)c(Cl)c2)cc1 891 nM
O=S(=O)(Nc1ccc(Cc2ccncc2)cc1)c1ccc(Br)cc1 44.7 nM
CCOc1ccccc1Oc1coc2cc(OC)ccc2c1=O 5010 nM
CCCN(CCC)C(=S)NC(=O)c1ccc(Cl)cc1Cl 447 nM
Nc1ccccc1Nc1ccccc1 25100 nM
COC(=O)/C(=C\C(=O)c1ccccc1)Nc1cccc(C(F)(F)F)c1 2240 nM
O=C(Nc1nc(-c2ccccc2)cs1)c1cccc([N+](=O)[O-])c1 1410 nM
Cc1noc(C)c1-c1nc(NCc2cccs2)c2ccccc2n1 200 nM
CCCCc1n[nH]c2c1/C(=N/O)CC(c1ccccc1)C2 (centres undefined) 398 nM
CCN(CC)C(=O)C(=O)N/N=C/c1cccc(Br)c1 10000 nM
CCNc1ncc2nc(C)c(=O)n(C3CC3)c2n1 5010 nM
Fc1ccc(Nc2ncnc3ccc(-c4ccoc4)cc23)cc1 1000 nM
Cn1c(=O)c(-c2cc(F)cc(F)c2)nc2cncnc21 631 nM
COc1cccc(-c2ccc3ncnc(NCCNC(C)=O)c3c2)c1 3160 nM
COc1ccccc1CNc1nc(-c2ccc3c(c2)OCO3)nc2ccccc12 631 nM
c1ccc2cc(NCNc3ccc4ccccc4c3)ccc2c1 631 nM

AC50, inactive:
Cc1cc(=O)[nH]c2c1c(C)nn2C1CCOC(C)(C)C1 (centres undefined)
CN(C)CCNC(=O)Cn1nc(-c2ccc(Cl)cc2)ccc1=O

— PubChem BioAssay AID1851 (National Center for Advancing Translational Sciences (NCATS), 2009)
